# Experimental data as given in PubChem BioAssay AID1672 (Johns Hopkins Ion Channel Center, 2009).
# Among all 310,000 compounds or so, about 2,600 (0.84%) were called active. Only a selection was taken, and actives are over-represented in it overall. Values without a mark were called inactive.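 How the source made its calls: active means fluorescence ratio B-score at or below minus 3 SD of library scores, with starting-brightness B-score within 2 SD (cut at about -4.2 in these data); inactive means the rest.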
# Biological target: Inward rectifier potassium channel 2 (Mus musculus) (UniProt P35561)
# Sequence (P35561 whole entry, looked up): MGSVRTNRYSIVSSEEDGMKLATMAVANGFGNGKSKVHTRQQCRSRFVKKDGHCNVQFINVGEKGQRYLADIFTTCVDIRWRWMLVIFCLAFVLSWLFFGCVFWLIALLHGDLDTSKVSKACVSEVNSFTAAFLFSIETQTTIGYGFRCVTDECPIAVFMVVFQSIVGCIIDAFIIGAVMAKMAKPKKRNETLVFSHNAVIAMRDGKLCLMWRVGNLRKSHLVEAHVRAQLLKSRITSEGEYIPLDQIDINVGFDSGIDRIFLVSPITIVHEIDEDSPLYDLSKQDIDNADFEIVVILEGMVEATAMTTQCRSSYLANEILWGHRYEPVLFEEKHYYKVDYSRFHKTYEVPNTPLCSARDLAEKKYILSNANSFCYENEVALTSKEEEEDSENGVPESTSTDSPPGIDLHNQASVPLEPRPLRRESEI
# Assay: inhibitors of mouse Kir2.1 inward-rectifier potassium channel (AID 1672);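 further: channel flux triggered by added potassium and thallium sulfate stimulus; B-score of peak minus minimum fluorescence over baseline after thallium stimulus; more negative B-score means stronger Kir2.1 block with less thallium influx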
# Settings: HEK293-Kir2.1, FluxOR thallium flux fluorescence; at 10 µM; stronger effect = lower value
row,SMILES,B-score
1,COc1ccc(-c2n[nH]c(C)c2-c2ccccc2OC)c(O)c1,-2.01
2,COc1ccc(C)cc1NC(=O)CSc1nnc2ccc(-c3ccccn3)nn12,0.98
3,Cc1cc2oc(=O)cc(CN3CCN(Cc4ccccc4)CC3)c2cc1C,-2.25
4,CCOCCCNCc1cc(Br)ccc1OCC,-0.16
5,Cc1ccc(NC(=S)N(CCCN2CCCC2)Cc2cccn2Cc2ccc(Cl)cc2)cc1,-8.85 (active)
6,C=CCc1cc(C)ccc1OCCCn1ccnc1,0.46
7,CCN1CCN(CCNC(=O)c2ccc3c(c2)NC(=O)/C(=C\c2ccc(OC)c(OC)c2)S3)CC1,-0.6
8,COc1ccc(C(=O)Nc2ccccc2C(=O)N2CCN(c3ccccc3)CC2)cc1,0.29
9,COc1ccccc1CNS(=O)(=O)c1ccc2c(c1)NC(=O)CS2,-3.14
10,CCOC(=O)N1CCN(C(=O)COc2ccc3oc4c(c3c2)CCCC4)CC1,0.58
11,O=C(CSc1nnc(-c2cccnc2)n1Cc1ccco1)c1ccc(Cl)cc1,-3.48
12,COc1ccccc1N1CCN(c2nc(C)cc(=O)[nH]2)CC1,0.62
13,C/C=C(/C)C(=O)OC1Cc2c(ccc3ccc(=O)oc23)OC1(C)C (stereo not drawn),-6.49 (active)
14,CCCc1cc(=O)[nH]c(SCC(=O)c2c(N)n(CC(C)C)c(=O)n(C)c2=O)n1,0.93
15,COc1ccc2c(c1)C(=O)Nc1cc(Cl)ccc1N2,0.62
16,CCN(CC(=O)Nc1cc(Cl)ccc1C)C(=O)CSCc1ccc(C)cc1,-4.45 (active)
17,CC(C)CN(C(=O)Cn1c(=O)cnc2ccccc21)C1CCS(=O)(=O)C1 (stereo not drawn),-2.2
18,Cc1nc2ccc(C(=O)N(C)CC3CCCN(CCc4ccc(Cl)cc4)C3)cc2[nH]1 (stereo not drawn),-1.32
19,CN(C)S(=O)(=O)c1ccc(N2CCCC2)c(C(=O)Nc2ccc(Br)cc2F)c1,-0.29
20,Cc1ccc2[nH]cc(CCNC(=O)C3CCCCC3)c2c1,0.62
21,O=C(Nc1cc(Cl)ccc1N1CCOCC1)c1ccc(N2CCCC2=O)cc1,-0.11
22,Cc1cc(C)c(S(=O)(=O)c2ccc(F)cc2C)c(=O)[nH]1,0.31
23,OCCNCc1cccc(OCc2ccccc2Cl)c1,-5.85 (active)
24,Cc1ccc(C)c(OCCC(=O)OCC(=O)NC(=O)NCc2ccccc2)c1,-1.35
25,CC(=O)Nc1ccc(NC(=O)CSC2=NS(=O)(=O)c3ccccc3N2)cc1,1.78

row,SMILES,B-score
1,O=[N+]([O-])c1ncc(Br)cc1Nc1ccccc1,0.16
2,CCOc1cc(/C=N/NC(=O)c2cccc(S(=O)(=O)N3CCOCC3)c2)ccc1OCC(=O)N(C)C,0
3,O=C(Nc1ncccc1O)c1ccc(S(=O)(=O)N2CCCC2)cc1,-0.16
4,c1ccc(CSc2nnc(-c3ccco3)c(-c3ccco3)n2)cc1,0.54
5,O=C(CCNC(=O)Cn1ccc2ccccc2c1=O)NCCC1=CCCCC1,-0.38
6,CC(C)(C)c1cc2cccnc2n1Cc1ccccc1,-3.38
7,CC(=O)c1cc(CN2CCC(C(=O)Nc3cccc(-c4cscn4)c3)CC2)cs1,-2.25
8,Cc1ccc(NC(=O)CN(C)Cc2ccc(F)cc2)c([N+](=O)[O-])c1,-0.89
9,CCOC(=O)CN(C)Cc1c[nH]c2ccccc12,0.81
10,COc1ccc2c(c1)CCNC2Cc1ccc(OC)c(O)c1 (stereo not drawn),1.91
11,CN1c2ccccc2-c2nc3ccccc3n2C1c1ccco1 (stereo not drawn),-4.99 (active)
12,O=C(NCc1ccccn1)Nc1ccc(Cl)cc1,0.46
13,CC(C)(c1ccccc1)c1ccc(OCCN2CCCC2)cc1,-6.84 (active)
14,CC1(C)CC(N2CCN(C(c3ccccc3)c3ccccc3)CC2)=CC(=[N+]2CCCCC2)C1,-9.72 (active)
15,c1ccc(C2CNCc3c2ccc2ccccc32)cc1 (stereo not drawn),-11.2 (active)
16,CC1COc2ccccc2N1S(=O)(=O)c1ccccc1 (stereo not drawn),-8.7 (active)
17,CCOc1ccc(NS(=O)(=O)c2cc(C)c(C)cc2C)cc1,-1.54
18,CCOC(=O)N1CCN(C(=O)c2ccccc2SCC(=O)NCC2CCCCC2)CC1,-1.08
19,CC(C)(C)c1cc2cccnc2n1Cc1cccc(F)c1,-5.77 (active)
20,CCn1c(SC(C)C(=O)Nc2ccc(N3CCOCC3)cc2)nnc1-c1ccco1 (stereo not drawn),-1.79
21,Cc1ccc(S(=O)(=O)CCC(=O)Nc2nnc(CC(C)C)s2)cc1,0.9
22,CCCCn1c(N)c(N(CC(C)C)C(=O)c2ccc(-n3c(C)ccc3C)cc2)c(=O)[nH]c1=O,-1.14
23,Cc1ccc(OCCCn2c(=O)oc3ccccc32)cc1,-1.92
24,O=C(CSc1nnc(-c2ccco2)n1Cc1ccccc1)NC(=O)NCc1ccco1,-1.04
25,COc1ccccc1CCNC(=O)C(=O)NCCC1CCCCN1S(=O)(=O)c1cccs1 (stereo not drawn),-1.17

row,SMILES,B-score
1,CSc1nc2ccccc2c(=O)n1Cc1ccc(F)cc1,-0.15
2,CC1(C)Oc2ccc3ccc(=O)oc3c2/C(=C/NCCO)C1=O,-0.79
3,CC12CCC(=O)N1C(C(=O)Nc1ccc(F)c(F)c1F)CS2 (stereo not drawn),1.46
4,Cc1ccc(NC(=O)COc2coc(CN3CCc4ccccc4C3)cc2=O)cc1Cl,-0.37
5,CCCC(=O)C1CCN(Cc2ccccc2)CC1,-3.46
6,Cc1[nH][nH]c(=O)c1C(c1ccc2c(c1)OCO2)c1c(C)[nH][nH]c1=O,-0.12
7,S=C(NCCc1ccccc1)NCc1ccccc1Cl,-2.33
8,Cc1ccc(OCC(=O)OC(C)CN(C)Cc2ccccc2)cc1 (stereo not drawn),0.74
9,CCOC(=O)C1Nc2ccc(C(F)(F)F)cc2C2C=CCC12 (stereo not drawn),1.69
10,CCOc1ccc(NC(=O)COc2ccc(C(=O)N3CCC(C(N)=O)CC3)cc2OC)cc1,1.65
11,CC(C)Sc1nnc([C@H](Cc2ccccc2)NC(=O)OC(C)(C)C)o1,-0.51
12,Cc1ccc(NC(=O)C2CC(=O)N(c3ccc4c(c3)OCCO4)C2)cc1S(=O)(=O)N1CCCCCC1 (stereo not drawn),-0.57
13,CC(C)CN(C(=O)COC(=O)c1ccc2ccccc2c1)c1c(N)n(Cc2ccccc2)c(=O)[nH]c1=O,1.03
14,Cc1ccc2nc(N3CCN(C(=O)c4ccco4)CC3)sc2c1,-0.26
15,Cc1ccc(-c2nc(CSCC(=O)NC3CCN(Cc4ccccc4)CC3)c(C)o2)cc1,-4.77 (active)
16,CN(C(=O)c1cc2c(=O)n3ccccc3nc2s1)C1CCCCC1,-0.51
17,CSc1ccc(CN(C)CC(=O)NCc2ccc(F)cc2)cc1,-4.3 (active)
18,CN1CCN(CCCCOc2ccccc2-c2ccccc2)CC1,-6.95 (active)
19,CCOc1ccc(S(=O)(=O)N2CCN=C2Cc2ccccc2)cc1C,-3.8
20,CC1(C)Oc2ccc3ccc(=O)oc3c2/C(=N/O)C1=O,-3.77
21,CC(=O)N1CCN(C(=O)c2cc(-c3ccc(C)o3)nc3ccccc23)CC1,0.63
22,COc1ccc(-c2csc3ncnc(N4CCN(S(=O)(=O)c5cccc(F)c5)CC4)c23)cc1,0.02
23,Cc1cc(OCC(=O)N(C)c2c(N)n(Cc3ccccc3)c(=O)[nH]c2=O)c(C(C)C)cc1Cl,-0.39
24,COCCNC(=S)N(Cc1cccnc1)Cc1ccc(OC)c(OC)c1,-0.71
25,CN(/N=C/c1ccccc1)C(=S)c1ccccc1,1.83

row,SMILES,B-score
1,O=C1[C@H]2[C@@H](c3ccc(F)cc3)N3C(=O)N(c4ccc(C(F)(F)F)cc4)C(=O)[C@@]3(Cc3ccccc3)[C@H]2C(=O)N1C1CCCCC1,-0.87
2,CCCOc1ccc(C(=O)C(CCC(CNCC)C(=O)c2ccc(OCCC)cc2)CNCC)cc1 (stereo not drawn),-6.16 (active)
3,NC(=O)CSc1nnc(NC(=O)c2ccc3ccccc3c2)s1,1.23
4,COCCNCCOCCOc1cccc(OC)c1,-0.8
5,CCc1nc(SCC(=O)NNC(=O)c2ccc(C)cc2)c2ccccc2n1,-1.13
6,c1ccc(-c2ccccc2OCCN2CCCCC2)cc1,-1.64
7,OC(COc1ccc(F)cc1Cl)CN1CCc2ccccc2C1 (stereo not drawn),-5.33 (active)
8,COc1ccc(OC)c(NC(=S)N2CCc3ccccc3C2)c1,0.14
9,Cc1ccc(NC(=S)N(CCN2CCCCC2)Cc2ccco2)cc1C,-0.41
10,[O-][n+]1ccc(OCc2ccccc2)cc1,0.47
11,C=CCc1cc(S(=O)(=O)c2ccc(O)c(CC=C)c2)ccc1O,-6.7 (active)
12,CN(C)C(CNC(=O)c1cccc(S(=O)(=O)Nc2ccc(Br)cc2)c1)c1ccco1 (stereo not drawn),0.84
13,Cc1ccc(C(=O)NC2CCCC(C)C2C)cc1S(=O)(=O)N1CCCCC1 (stereo not drawn),-1.83
14,COc1ccccc1NS(=O)(=O)c1ccc(C)c(C(=O)NCC(c2ccco2)N(C)C)c1 (stereo not drawn),-0.98
15,Cc1cc(C(=O)CSc2nc(N)cc(=O)[nH]2)c(C)n1CCc1ccc(Cl)cc1,-0.26
16,c1ccc(CSc2nnc(-c3ccco3)n2Cc2ccccc2)cc1,-8.28 (active)
17,O=C1Nc2cc(C(=O)N3CCC(N4CCCCC4)CC3)ccc2S/C1=C\c1ccccc1,-5.53 (active)
18,Cn1c(CO)cnc1SCc1ccccc1,0.48
19,O=C(CCl)N(Cc1cccc([N+](=O)[O-])c1)c1cccc(Cl)c1,-5.7 (active)
20,O=C(NCCC1CCCCN1S(=O)(=O)c1ccc(Cl)cc1)C(=O)NCc1ccco1 (stereo not drawn),0.39
21,COc1cccc(CNCCc2c[nH]c3ccccc23)c1OCc1ccccc1F,-12 (active)
22,CC(Nc1nc(N2CCOCC2)nc2ccccc12)c1ccccc1 (stereo not drawn),-0.41
23,CN(CC#CCC(c1ccccc1)c1ccccc1)C(C)(C)C,-5.14 (active)
